The results in this text go back to PubChem BioAssay.

The nature of assay [1]: small molecules captured by biotinylated probe aFSTL3 – biochemical, small-molecule microarray, fluorescence 635/667, stem cell growth factor project, primary screen (AID 1064).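 Note: measures binding of the biotinylated anti-FSTL3 antibody to printed compounds.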 The note with it: higher = more signal.
The nature of assay [2]: binders from COS7 lysate, DM2A8 probe, primary screen, torsin A project, cell lysate, small-molecule microarray, fluorescence 635/667 (AID 1065). The note with it: higher = more signal, COS7 lysate expressing mutant human TOR1A.
Assay [3] in a line: small molecules captured by biotinylated probe aFGF2 – biochemical, small-molecule microarray, fluorescence 635/667, stem cell growth factor project, primary screen (AID 1067).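 Note: measures binding of biotinylated aFGF2 protein to printed compounds on slides; z-score merges feature fluorescence and signal-to-noise across triplicate slides.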 The note with it: higher = more signal.
Assay [4] in a line: small molecules captured by biotinylated probe aFGF10 – biochemical, small-molecule microarray, fluorescence 635/667, stem cell growth factor project, primary screen (AID 1071).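 Note: score merges 667 nm spot intensity and signal to noise from triplicate slides.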 The note with it: higher = more signal.
Assay [5] has as its target Neurogenic locus notch homolog protein 2 (Homo sapiens) (UniProt Q04721). Description: small molecules binding Notch2 protein – biochemical, small-molecule microarray, 635 nm fluorescence, stem cell growth factors, primary screen (AID 1073). The note with it: higher = more signal.
In assay [6] the target is Pro-neuregulin-1, membrane-bound isoform (Homo sapiens) (UniProt Q02297). Description: small molecules binding neuregulin-1 protein – biochemical, small-molecule microarray, fluorescence 635/667, psychiatric disease protein project, primary screen (AID 1075).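 Note: score combines 667 nm spot fluorescence with signal to noise.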 The note with it: NRG1 binding, 635 nm fluorescence, higher = more signal.
Sequence of Pro-neuregulin-1, membrane-bound isoform (Homo sapiens) (Q02297 whole entry, looked up, the tested form may be a part, canonical isoform): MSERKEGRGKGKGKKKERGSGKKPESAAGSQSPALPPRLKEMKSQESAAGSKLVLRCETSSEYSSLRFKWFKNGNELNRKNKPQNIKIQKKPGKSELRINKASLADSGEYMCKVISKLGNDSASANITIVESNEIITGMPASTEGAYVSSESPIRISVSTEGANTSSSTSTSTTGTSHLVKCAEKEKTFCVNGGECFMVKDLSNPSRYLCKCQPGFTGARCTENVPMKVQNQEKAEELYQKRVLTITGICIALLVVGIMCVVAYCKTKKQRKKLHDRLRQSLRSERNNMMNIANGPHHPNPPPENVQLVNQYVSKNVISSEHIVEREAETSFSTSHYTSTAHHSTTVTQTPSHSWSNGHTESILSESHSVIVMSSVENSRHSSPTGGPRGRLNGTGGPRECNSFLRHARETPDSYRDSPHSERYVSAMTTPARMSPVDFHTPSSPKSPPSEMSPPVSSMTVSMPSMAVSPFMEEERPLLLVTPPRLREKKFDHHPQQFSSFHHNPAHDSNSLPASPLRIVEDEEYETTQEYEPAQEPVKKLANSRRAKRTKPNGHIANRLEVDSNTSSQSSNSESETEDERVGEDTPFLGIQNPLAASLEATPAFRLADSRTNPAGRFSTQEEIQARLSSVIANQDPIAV
Assay [7] has as its system Neuregulin-1 EGF-like domain. Description: small molecules binding NRG1 EGF domain – biochemical, small-molecule microarray, 635 nm fluorescence, primary screen (AID 1081).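 Note: binding of the protein to compounds printed on small-molecule microarray slides.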 The note with it: higher = more signal.
A short description of assay [8]: FRG1 expression reporter modulators in myotubes – cell-based, C2C12 myotubes, firefly/Renilla luciferase, luminescence, FRG1 inhibition for FSHD, primary screen (AID 1084). The note with it: FRG1 promoter luciferase, higher = more signal, called active from +8 up or from −8 down.
Assay [9] is described as follows: small molecules captured by biotinylated probe aFST – biochemical, small-molecule microarray, fluorescence 635/667, stem cell growth factor project, primary screen (AID 1086).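 Note: score merges 667 nm fluorescence with signal-to-noise of each printed compound spot.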 The note with it: higher = more signal.
A short description of assay [10]: binders of probe aHhip on microarray, primary screen, stem cell growth factor project, biochemical, small-molecule microarray, fluorescence 635/667 (AID 1087).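 Note: score merges spot fluorescence at 667nm with spot signal to noise ratio.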 The note with it: higher = more signal.
Assay [11] relates to PRMT1 (protein arginine N-methyltransferase 1). Description: small molecules binding arginine methyltransferase PRMT1 – biochemical, small-molecule microarray, 635 nm fluorescence, primary screen (AID 1088).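 Note: binding of Prmt1 protein to compounds spotted on small-molecule microarray slides.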 The note with it: higher = more signal.
A short description of assay [12]: growth effects on S. cerevisiae YJM789 – YJM789 clinical isolate, OD600, 24 h, basal, primary screen (AID 1089).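 Note: growth of clinical yeast isolate S. cerevisiae YJM 789 seeded 1000 cells per well; test concentration not given here.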 The note with it: higher = more signal, called active from +8 up or from −8 down.
Assay [13] in a line: S. pombe growth modifiers, basal conditions – strain 972, OD600, 24 h, no modulator, primary screen (AID 1090).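 Note: basal condition with compound alone and no growth modifier present; test concentration not given here.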 The note with it: S. pombe 972 growth, higher = more signal, called active from +8 up or from −8 down.
Assay [14] can be described thus: budding yeast growth modifiers under rapamycin – strain BY4716, OD600, 96 h, primary screen (AID 1091). Note: test concentration not given here. The note with it: S. cerevisiae BY4716 + rapamycin, higher = more signal, called active from +8 up or from −8 down.
For assay [15], the target named is Torsin-1A-interacting protein 2 (Homo sapiens) (UniProt Q8NFQ8). Description: small molecules binding lysate-expressed LULL1 – cell lysate, human LULL1 lysate, 635/667 nm fluorescence, primary screen (AID 1092).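 Note: probe is lysate of COS7 cells overexpressing human LULL1; score merges per-feature 667 nm fluorescence with signal-to-noise.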 The note with it: small-molecule microarray, hLULL1 lysate binding, 635 nm fluorescence; higher = more signal.
Sequence of Torsin-1A-interacting protein 2 (Homo sapiens) (Q8NFQ8 whole entry, looked up): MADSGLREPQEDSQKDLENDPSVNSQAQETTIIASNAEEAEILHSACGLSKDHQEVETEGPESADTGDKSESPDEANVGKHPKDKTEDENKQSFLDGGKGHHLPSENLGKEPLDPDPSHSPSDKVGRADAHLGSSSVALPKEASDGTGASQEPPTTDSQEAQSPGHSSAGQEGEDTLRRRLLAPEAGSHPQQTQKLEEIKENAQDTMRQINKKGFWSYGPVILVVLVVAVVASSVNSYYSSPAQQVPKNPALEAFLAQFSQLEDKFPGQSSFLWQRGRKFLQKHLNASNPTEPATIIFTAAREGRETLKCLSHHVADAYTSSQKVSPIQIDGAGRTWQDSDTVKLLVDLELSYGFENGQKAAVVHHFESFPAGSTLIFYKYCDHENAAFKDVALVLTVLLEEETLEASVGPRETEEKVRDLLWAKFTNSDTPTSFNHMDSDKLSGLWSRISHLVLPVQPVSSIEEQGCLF
A short description of assay [16]: optical density change of DRC41 E. coli – strain DRC41, OD650, 24 h, E. coli filamentation project, primary screen (AID 1093).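 Note: MC1000 strain lacking acrAB efflux and sulA so SOS filamentation is blocked; test concentration not given here.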 The note with it: E. coli DRC41 growth, higher = more signal, called active from +8 up or from −8 down.
A short description of assay [17]: probe aLefty2 binding to arrayed compounds – biochemical, biotinylated probe, 635/667 nm fluorescence, primary screen (AID 1094).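 Note: score merges spot fluorescence near 667 nm with spot signal-to-noise ratio.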 The note with it: small-molecule microarray, higher = more signal.
The test system of assay [18] is Noggin (protein binding on small-molecule microarray). Description: small molecules binding Noggin protein – biochemical, 635/667 nm fluorescence, primary screen (AID 1095).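 Note: score merges 667 nm feature fluorescence with signal to noise over triplicate slides.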 The note with it: 635 nm fluorescence, higher = more signal.
The target in assay [19] is Neurogenic locus notch homolog protein 3 (Homo sapiens) (UniProt Q9UM47). Description: small molecules binding NOTCH3 protein – biochemical, 635/667 nm fluorescence, primary screen (AID 1096). The note with it: small-molecule microarray, 635 nm fluorescence, higher = more signal.
Sequence of Neurogenic locus notch homolog protein 3 (Homo sapiens) (Q9UM47 whole entry, looked up): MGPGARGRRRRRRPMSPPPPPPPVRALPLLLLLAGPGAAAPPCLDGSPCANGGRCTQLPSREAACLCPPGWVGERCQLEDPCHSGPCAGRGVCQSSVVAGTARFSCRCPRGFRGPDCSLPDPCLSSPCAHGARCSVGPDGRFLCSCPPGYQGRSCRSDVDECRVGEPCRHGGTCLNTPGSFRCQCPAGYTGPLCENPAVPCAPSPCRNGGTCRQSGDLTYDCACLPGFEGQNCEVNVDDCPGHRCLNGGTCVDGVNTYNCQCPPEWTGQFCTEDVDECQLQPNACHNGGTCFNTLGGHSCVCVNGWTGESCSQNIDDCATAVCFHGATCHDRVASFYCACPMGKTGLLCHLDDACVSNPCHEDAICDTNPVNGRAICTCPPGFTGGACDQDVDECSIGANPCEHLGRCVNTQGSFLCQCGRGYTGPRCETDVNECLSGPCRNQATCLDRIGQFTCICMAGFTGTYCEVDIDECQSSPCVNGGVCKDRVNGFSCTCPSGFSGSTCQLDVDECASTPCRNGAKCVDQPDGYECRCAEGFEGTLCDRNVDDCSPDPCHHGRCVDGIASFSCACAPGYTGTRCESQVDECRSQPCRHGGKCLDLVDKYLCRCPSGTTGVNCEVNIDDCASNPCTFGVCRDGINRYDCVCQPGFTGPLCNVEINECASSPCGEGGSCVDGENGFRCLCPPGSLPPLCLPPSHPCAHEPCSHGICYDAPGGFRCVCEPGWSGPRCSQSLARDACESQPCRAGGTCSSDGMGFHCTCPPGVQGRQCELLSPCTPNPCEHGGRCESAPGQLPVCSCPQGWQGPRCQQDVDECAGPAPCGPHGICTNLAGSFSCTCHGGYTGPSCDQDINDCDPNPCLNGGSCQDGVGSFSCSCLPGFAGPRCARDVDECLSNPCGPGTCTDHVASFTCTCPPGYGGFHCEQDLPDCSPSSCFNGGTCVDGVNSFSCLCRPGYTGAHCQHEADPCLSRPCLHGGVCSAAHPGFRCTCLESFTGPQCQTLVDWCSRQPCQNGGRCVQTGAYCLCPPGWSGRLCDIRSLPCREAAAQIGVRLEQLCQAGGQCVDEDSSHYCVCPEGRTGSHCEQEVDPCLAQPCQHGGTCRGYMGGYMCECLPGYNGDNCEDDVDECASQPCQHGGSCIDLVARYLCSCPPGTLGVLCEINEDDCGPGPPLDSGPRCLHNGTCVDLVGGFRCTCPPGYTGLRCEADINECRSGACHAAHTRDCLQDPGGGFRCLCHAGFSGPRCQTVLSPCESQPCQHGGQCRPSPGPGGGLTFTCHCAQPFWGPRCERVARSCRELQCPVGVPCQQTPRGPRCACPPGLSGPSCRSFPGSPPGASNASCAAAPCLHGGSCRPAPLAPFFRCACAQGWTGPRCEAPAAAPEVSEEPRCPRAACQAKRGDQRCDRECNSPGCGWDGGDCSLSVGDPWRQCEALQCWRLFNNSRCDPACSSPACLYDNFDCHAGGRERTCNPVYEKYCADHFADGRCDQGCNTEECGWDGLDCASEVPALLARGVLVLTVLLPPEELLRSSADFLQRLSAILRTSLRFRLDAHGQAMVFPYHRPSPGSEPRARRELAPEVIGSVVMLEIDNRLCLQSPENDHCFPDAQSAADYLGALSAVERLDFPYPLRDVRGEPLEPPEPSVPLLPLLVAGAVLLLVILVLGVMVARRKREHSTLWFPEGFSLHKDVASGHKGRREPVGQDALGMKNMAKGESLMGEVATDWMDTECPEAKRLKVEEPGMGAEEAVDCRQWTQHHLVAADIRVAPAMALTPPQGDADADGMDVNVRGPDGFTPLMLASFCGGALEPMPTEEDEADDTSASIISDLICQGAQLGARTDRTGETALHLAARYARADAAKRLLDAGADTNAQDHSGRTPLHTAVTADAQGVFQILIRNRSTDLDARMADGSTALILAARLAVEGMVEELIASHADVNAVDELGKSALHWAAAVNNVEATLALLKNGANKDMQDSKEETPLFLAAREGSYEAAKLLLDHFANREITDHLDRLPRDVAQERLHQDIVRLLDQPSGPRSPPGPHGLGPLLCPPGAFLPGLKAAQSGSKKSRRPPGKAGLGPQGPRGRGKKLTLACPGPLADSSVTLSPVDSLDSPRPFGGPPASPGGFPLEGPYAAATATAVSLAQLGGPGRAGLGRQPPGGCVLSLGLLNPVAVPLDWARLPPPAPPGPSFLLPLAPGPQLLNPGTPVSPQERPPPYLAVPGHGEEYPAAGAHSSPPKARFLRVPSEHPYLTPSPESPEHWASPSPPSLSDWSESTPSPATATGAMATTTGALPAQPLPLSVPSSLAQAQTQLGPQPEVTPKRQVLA
Assay [20] can be described thus: probe aEGFR binding to arrayed compounds – biochemical, biotinylated probe, 635/667 nm fluorescence, primary screen (AID 1097).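 Note: probe is a biotinylated anti-EGFR antibody binding compounds printed on slides; score combines fluorescence near 667 nm and signal to noise of each spot.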 The note with it: small-molecule microarray, higher = more signal.

The structures appear in SMILES notation. Activity calls are given as the source filed them.

For `CCOC(=O)C1=CC[C@@H](c2ccc(OC)cc2)N(S(=O)(=O)c2ccc(C)cc2)[C@H]1c1ccc(C)cc1`, the composite z-score in assay [1] was -0.208; in assay [2] it was -0.236; in [3], -0.062; in assay [4], 0.584; in assay [5], 1.52; in [6], 0.46. In addition, the composite z-score was 1.05 in assay [7]; 1.11 in assay [9]; -0.0618 in [10]; 0.966 in [11]; 2.84 in assay [15]; 0.194 in [17]. The composite z-score in assay [18] turned out to be 0.191; in assay [19], 1.09; in [20], 0.0656. Further, the z-score in assay [8] was 0.0599 (inactive); in assay [12], 0.106 (inactive); in assay [13], 0.529 (inactive); in assay [14] it was 0.53 (inactive); in assay [16], -0.747 (inactive).

With `CC(=O)OCC1C2CC[C@H]3C(OCc4ccc(F)cc4C(F)(F)F)OC[C@]4(C)[C@H]3C2=C(CN4C(=O)OC(C)(C)C)[C@H](C)C1COC(C)=O` (stereo not given in full), the composite z-score in [1] was 0.496; in assay [2] it was 1.4; in assay [3], -0.0336; in assay [4], 0.363; in assay [5] it was 0.101; in [6] it was 0.823. For the same compound, the composite z-score is 0.783 in [7]; 0.579 in assay [9]; 0.141 in assay [10]; -0.025 in [11]; 1.35 in assay [15]; 0.054 in [17]. In addition, the composite z-score was 1.2 in assay [18], -0.439 in assay [19] and -0.0512 in [20]. Also, the z-score is 1.06 (inactive) in assay [8]; 1.56 (inactive) in [12]; 2.04 (inactive) in assay [13]; 1.15 (inactive) in assay [14]; -1.36 (inactive) in assay [16].

Regarding `COC(=O)C[C@H]1O[C@@]2(C[C@@H]1[Si](C)(C)C)C(=O)N(C)c1ccccc12`, the composite z-score in assay [1] is -0.469; in assay [2], 0.105; in [3] it was -0.129; in [4], 0.487; in assay [5], 0.833; in assay [6] it was 0.22. Besides, the composite z-score was 0.672 in assay [7]; 0.607 in assay [9]; -0.0645 in assay [10]; 0.447 in [11]; 1.2 in [15]; -0.15 in assay [17]. For the same compound, the composite z-score stood at 0.297 in assay [18], 0.764 in [19] and 0.0747 in assay [20]. For the same compound, the z-score in [8] was -0.933 (inactive); in [12] it was -2.53 (inactive); in [13], -2.4 (inactive); in assay [14], -1.5 (inactive); in assay [16] it was 1.62 (inactive).

`CCCN1C(=O)[C@@]2(c3ccc([N+](=O)[O-])cc3)CC(=O)N(CC34CC5CC(CC(C5)C3)C4)[C@@H]2c2ccc(CO)cc21`: the composite z-score in assay [1] is 0.402; in [2], -0.519; in [3], -0.165; in [4], -0.046; in assay [5], -0.421; in assay [6] it was 0.0413. The composite z-score in [7] was -0.58; in assay [9] it was -0.103; in assay [10], -0.213; in assay [11] it was -0.247; in assay [15] it was 0.162; in [17], -0.0099. For the same compound, the composite z-score in [18] is 0.047; in assay [19] it was -0.184; in assay [20], 0.142. The z-score in assay [8] was 0.244 (inactive); in [12], -0.962 (inactive); in assay [13], -0.365 (inactive); in [14], -1.93 (inactive); in [16], -0.19 (inactive).
